# Source: PubChem BioAssay AID720582 (The Scripps Research Institute Molecular Screening Center, 2013)
# The campaign covered roughly 370,000 compounds. About 2,300 (0.62%) were called active.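 Rule for the calls: active = inhibition above a per-campaign cutoff equal to the mean of compounds falling between control-based bounds plus 3 SD (cut at about 20% in these data); inactive = the rest.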 The sample as a whole holds a higher share of actives than the screen did.
# Target: Disintegrin and metalloproteinase domain-containing protein 10 (Homo sapiens) (UniProt O14672)
# Test: human ADAM10 inhibitors, primary screen, biochemical, QFRET, HTS (AID 720582);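 note: 0% = DMSO wells while the 100% control is not disclosed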
# Details: recombinant ADAM10, EDANS/DABCYL FRET peptide cleavage, 3 h; at 7 µM; stronger effect = higher value
# Sequence of Disintegrin and metalloproteinase domain-containing protein 10 (Homo sapiens) (O14672 214-748 limits assumed): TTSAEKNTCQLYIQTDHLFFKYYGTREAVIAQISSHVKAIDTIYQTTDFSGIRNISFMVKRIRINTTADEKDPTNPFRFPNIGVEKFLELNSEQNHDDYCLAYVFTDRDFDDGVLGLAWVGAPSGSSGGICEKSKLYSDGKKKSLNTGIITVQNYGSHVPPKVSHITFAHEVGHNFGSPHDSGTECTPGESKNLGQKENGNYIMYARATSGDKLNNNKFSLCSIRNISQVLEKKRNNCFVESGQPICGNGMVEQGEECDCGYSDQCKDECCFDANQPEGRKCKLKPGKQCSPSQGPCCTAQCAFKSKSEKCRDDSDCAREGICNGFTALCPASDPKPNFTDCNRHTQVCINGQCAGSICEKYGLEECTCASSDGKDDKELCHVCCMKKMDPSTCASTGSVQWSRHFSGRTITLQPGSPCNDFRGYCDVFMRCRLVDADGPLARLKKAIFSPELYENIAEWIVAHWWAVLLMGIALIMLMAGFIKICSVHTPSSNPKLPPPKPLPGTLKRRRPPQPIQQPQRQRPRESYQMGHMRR
row,SMILES,inhibition
1,CCN1C(=O)C(CC(=O)Nc2cc(C)ccc2C)SC1=Nc1ccc(S(N)(=O)=O)cc1 (stereo unspecified),3.57% (inactive)
2,Cc1ccc(-c2nnc(SCC(=O)Nc3ccc(Oc4ccccc4)cc3)n2Cc2ccco2)cc1,17.8% (inactive)
3,Cc1ccc(Cn2cc(COC(=O)N(C)Cc3ccccc3)nn2)cc1,-0.56% (inactive)
4,CC(=O)Nc1ccc(OC[C@@H](O)CN2CCC(C(O)(c3ccccc3)c3ccccc3)CC2)cc1,4.68% (inactive)
5,O=C(N[C@@H](Cc1c[nH]c2ccccc12)C(=O)O)OCC1c2ccccc2-c2ccccc21,-1.67% (inactive)
6,CCOC(=O)[C@]12CCCC=C1N(Cc1ccc(OC)cc1)C(=O)[C@@H]2CC(=O)N1CCOCC1,0.19% (inactive)
7,CCC[C@H]1C(=O)CC[C@@]23CCCN2C(=O)CCC[C@@H]13,-1.01% (inactive)
8,CCS(=O)(=O)Nc1ccc(C2=NN(S(=O)(=O)c3ccc(F)cc3)C(c3ccco3)C2)cc1 (stereo unspecified),4.53% (inactive)
9,CCOc1ccc(Br)cc1S(=O)(=O)Nc1ccc(C(=O)OC(C)C(=O)N(C)c2ccccc2)cc1 (stereo unspecified),22.5% (active)
10,S=c1[nH]nc(CSCc2ccc(Cl)cc2Cl)n1-c1ccccc1,15.5% (inactive)
11,O=C(OCC(O)C(O)COC(=O)c1ccccc1)c1ccccc1 (stereo unspecified),-1.65% (inactive)
12,Cc1ccc(NS(=O)(=O)c2ccc(C)c(NC(=O)COc3ccc4ccccc4c3)c2)c(C)c1,21.2% (active)
13,CCCCC(=O)NNC(=S)NC(=O)C(c1ccccc1)c1ccccc1,7.07% (inactive)
14,COc1cccc(/C=C2\CC3(OC(C)=O)CCCN2C3)c1 (stereo unspecified),3.53% (inactive)
15,COc1cccc(C2=CC(=O)C[C@H](c3ccc(OC)c(OC)c3)C2)c1,1.42% (inactive)
16,Cc1ccc(NC(=S)NNC(=O)CSc2nnc(SCc3ccccc3Cl)s2)cc1,17.8% (inactive)
17,CCN1C(=O)[C@H]2[C@@H](c3ccc(C(F)(F)F)cc3)N[C@]3(CCCN(Cc4ccc(Br)cc4)C3=O)[C@H]2C1=O,2.63% (inactive)
18,O=C(CN1CCCc2ccccc21)NCc1ccc(F)cc1,1.16% (inactive)
19,CN(C)CC(=O)N[C@@H]1C[C@@H]2O[C@H](CO)CC[C@@H]2O[C@@H]1CCc1ccc(C#Cc2ccccc2)cc1,7.99% (inactive)
20,COc1ccc(Cl)cc1NC(=O)CN(C)C(=O)CCCc1c[nH]c2ccccc12,56.1% (active)
21,O=C(c1cccs1)n1nc(NCc2ccccc2)nc1NCc1ccccc1,-4.16% (inactive)
22,O=C(c1cccc(C(F)(F)F)c1)N1CC[C@H]2[C@H](CCCN2Cc2cc(F)cc(F)c2)C1,-2.92% (inactive)
23,COC(=O)C1NN=C(C(=O)c2ccc(Br)cc2)C1c1cccc(Br)c1 (stereo unspecified),20% (active)
24,C=C1C(C(C)C)N(C)C2=NC(c3ccccc3)CC(=O)N12 (stereo unspecified),-17.1% (inactive)
25,O=C(O)c1cc(S(=O)(=O)N(Cc2ccccc2)c2ccccc2)ccc1Cl,2.05% (inactive)
26,COc1ccc(NC(=S)NCC2CCN(c3ccc(OC)cc3)C2)cc1 (stereo unspecified),7.62% (inactive)

row,SMILES,inhibition
1,Cc1ccc(Cn2cc(CN3[C@@H](CC(C)C)COc4ccc(Cl)cc4S3(=O)=O)nn2)cc1,2.6% (inactive)
2,Cc1cccc([C@@H]2[C@@H]3C(=O)N(Cc4ccccc4)C(=O)[C@@H]3[C@]3(Cc4ccc(Cl)cc4)C(=O)N(c4cccc(Cl)c4)C(=O)N23)c1,-4.37% (inactive)
3,Cc1csc(NC(=O)CSc2nnc(-c3cccnc3)o2)n1,-10.7% (inactive)
4,c1csc(-c2nnc(SCc3nc4ccccc4[nH]3)o2)c1,-40.8% (inactive)
5,CC1Cc2ccccc2N1C(=O)CSc1nc2ccccc2o1 (stereo unspecified),3.31% (inactive)
6,O=C1[C@H]2[C@@H](c3ccc(F)cc3)N3C(=O)N(c4ccc(C(F)(F)F)cc4)C(=O)[C@@]3(Cc3ccccc3)[C@H]2C(=O)N1C1CCCCC1,22.2% (active)
7,CCOc1ccc(-n2c(SCC(=O)Nc3cc(C)c(NC(=O)c4ccccc4)cc3OC)nnc2-c2cccs2)cc1,17.4% (inactive)
8,CC(=O)OC12CCCN(C1)/C(=C/c1ccncc1)C2 (stereo unspecified),-16.8% (inactive)
9,CC(C)N1CCCCC(NC(=O)c2ccc3ccccc3c2)C1=O (stereo unspecified),-1.93% (inactive)
10,O=C(Nc1ccc(Cl)c(Cl)c1)N1CC=C(c2ccccc2)CC1,-19.8% (inactive)
11,Cc1ccc(CC2(C)C(=O)Nc3ccc(OC(F)(F)F)cc32)cc1 (stereo unspecified),5.38% (inactive)
12,COC(=O)C1CN(Cc2ccc(F)cc2)CCS(=O)(=O)N1Cc1ccc(Cl)cc1 (stereo unspecified),-0.23% (inactive)
13,N#Cc1ccccc1OC[C@@H](O)CN1CCC(C(O)(c2ccccc2)c2ccccc2)CC1,-0.66% (inactive)
14,Cc1ccc(S(=O)(=O)N(CC(=O)Nc2cccnc2)c2ccc(Br)cc2)cc1,20.1% (active)
15,Cc1cnc(C(=O)OCC(=O)NCCCc2ccccc2)cn1,-1.14% (inactive)
16,O=C1CC[C@@H](COc2ccc3[nH]cc(-c4ccccc4)c3c2-c2ccccc2)N1,-16.4% (inactive)
17,COc1cc(Cl)cc(C2NC(=O)NC(C)=C2C(=O)NCc2ccccc2)c1O (stereo unspecified),-4.94% (inactive)
18,CCOC(=O)C1CCN(C(=O)C(C)(C)NC(=O)Nc2ccc(F)c(F)c2)CC1,6.44% (inactive)
19,COC(=O)C1=C(C)N(C)C(C)=C(C(=O)OC)C1c1cccc(Br)c1,1.25% (inactive)
20,Cc1cccc(N2C(=O)N3[C@H](c4ccc(F)cc4)[C@@H]4C(=O)N(C5CCCCC5)C(=O)[C@@H]4[C@]3(Cc3ccccc3)C2=O)c1,5.39% (inactive)
21,Cc1cc(O)ccc1-c1cc(C(=O)NCc2cc(C(F)(F)F)cc(C(F)(F)F)c2)[nH]n1,20.5% (active)
22,Cc1ccc(N(NC(=O)C(C)(C)O)C(=O)c2ccccc2)cc1C,87.5% (active)
23,Cc1ccc(CC(=O)Nc2ccc(S(=O)(=O)N3CCOCC3)cc2)cc1C,9.05% (inactive)
24,C#CCN(C[C@H]1[C@H](OC(=O)NC2CCCC2)[C@H](OC(=O)NC2CCCC2)C[C@H]2C(=O)N(c3ccccc3)C(=O)[C@@H]12)S(=O)(=O)c1ccc(C)cc1,29.4% (active)
25,O=C(CNC(=O)c1ccc(Cl)cc1Cl)NCC(=O)Nc1ccccc1N1CCOCC1,83.6% (active)
